Laboratory results from the supplement of paper PMC10849652.
About 7,900 targets were measured; listed, in parts, are those with a hit and a random draw of the rest. About 0.6% of all pairs of compound and target were hits. Values without a mark were called inactive.

Tests used:
Experiment in all cases: log2 fold change, soluble protein after heating vs DMSO (PISA); higher = thermal stabilisation; K562 cells, 10 uM, 30 min; active = over 0.2 and 3.5 SD of the protein, either way, in both replicates (recomputed)
[1] = compound: NC(=O)Nc1cc(-c2cccc(F)c2)sc1C(=O)N[C@H]1CCCNC1
In short: (§1)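 Soluble protein was defined as the supernatant after 21,000xg for 90 min. It came from K562 cells at 2×10^6 cells/mL given 10 μM compound for 30 min, heated in aliquots for 3 min across 48°C-58°C, pooled, and extracted in PBS with 0.5% NP-40 at 4°C, and was quantified by TMTpro 16plex LC-MS/MS with equalised channel sums. Thermal stability against control samples, from duplicates, is reported as log2 fold change.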

[2] = compound: NC(=O)c1cnc(N[C@@H]2CCCC[C@@H]2N)nc1Nc1cccc(-n2nccn2)c1
In short: as §1

[3] = compound: NC1(c2ccc(-c3nc4ccn5c(=O)[nH]nc5c4cc3-c3ccccc3)cc2)CCC1
In short: as §1

[4] = compound: NCC(=O)Nc1ccc(-n2nc(C(F)(F)F)cc2-c2ccc3c(ccc4ccccc43)c2)cc1
In short: as §1

entinostat = compound: Nc1ccccc1NC(=O)c1ccc(CNC(=O)OCc2cccnc2)cc1 [entinostat]
In short: as §1

vorinostat = compound: O=C(CCCCCCC(=O)Nc1ccccc1)NO [vorinostat]
In short: as §1

citarinostat = compound: O=C(CCCCCCNC(=O)c1cnc(N(c2ccccc2)c2ccccc2Cl)nc1)NO [citarinostat]
In short: as §1

silmitasertib = compound: O=C(O)c1ccc2c(c1)nc(Nc1cccc(Cl)c1)c1ccncc12 [silmitasertib]
In short: as §1

[5] = compound: O=C1NC(=O)C(c2cnc3ccccn23)=C1c1cn2c3c(cc(F)cc13)CN(C(=O)N1CCCCC1)CC2
In short: as §1

[6] = compound: c1cc(OCCN2CCCCC2)cc(-c2n[nH]c3ccc(-c4nnc[nH]4)cc23)c1
In short: as §1

UniProt P49642, sequence (P49642 whole entry, looked up): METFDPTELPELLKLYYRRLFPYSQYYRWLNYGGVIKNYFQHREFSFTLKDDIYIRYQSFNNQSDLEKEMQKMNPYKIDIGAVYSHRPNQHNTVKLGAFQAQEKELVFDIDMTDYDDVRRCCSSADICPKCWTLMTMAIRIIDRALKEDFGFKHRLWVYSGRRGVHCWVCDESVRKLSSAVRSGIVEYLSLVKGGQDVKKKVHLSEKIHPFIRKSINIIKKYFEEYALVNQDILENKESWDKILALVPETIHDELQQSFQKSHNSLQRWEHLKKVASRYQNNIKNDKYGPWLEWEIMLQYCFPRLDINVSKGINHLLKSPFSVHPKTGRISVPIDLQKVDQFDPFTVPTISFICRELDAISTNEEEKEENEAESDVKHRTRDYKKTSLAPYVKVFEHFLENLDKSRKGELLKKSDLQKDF
UniProt O00233, sequence (O00233 whole entry, looked up): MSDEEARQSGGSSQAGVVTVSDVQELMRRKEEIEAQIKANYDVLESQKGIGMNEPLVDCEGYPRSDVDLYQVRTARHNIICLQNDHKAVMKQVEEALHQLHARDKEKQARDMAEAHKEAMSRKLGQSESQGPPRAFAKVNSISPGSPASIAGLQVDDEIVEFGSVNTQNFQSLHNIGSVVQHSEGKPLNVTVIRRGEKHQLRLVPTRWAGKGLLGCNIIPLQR
UniProt Q8N8N7, sequence (Q8N8N7 whole entry, looked up): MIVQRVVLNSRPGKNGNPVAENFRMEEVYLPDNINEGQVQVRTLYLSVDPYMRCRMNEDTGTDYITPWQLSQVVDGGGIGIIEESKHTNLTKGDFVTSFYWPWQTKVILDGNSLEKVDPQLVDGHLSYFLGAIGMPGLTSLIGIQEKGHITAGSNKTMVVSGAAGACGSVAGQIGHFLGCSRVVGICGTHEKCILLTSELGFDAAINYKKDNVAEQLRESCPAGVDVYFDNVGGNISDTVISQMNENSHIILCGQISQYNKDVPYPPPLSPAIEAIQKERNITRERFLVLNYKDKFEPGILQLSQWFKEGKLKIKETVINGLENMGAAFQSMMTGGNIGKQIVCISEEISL
UniProt Q5H8A4, sequence (Q5H8A4 whole entry, looked up): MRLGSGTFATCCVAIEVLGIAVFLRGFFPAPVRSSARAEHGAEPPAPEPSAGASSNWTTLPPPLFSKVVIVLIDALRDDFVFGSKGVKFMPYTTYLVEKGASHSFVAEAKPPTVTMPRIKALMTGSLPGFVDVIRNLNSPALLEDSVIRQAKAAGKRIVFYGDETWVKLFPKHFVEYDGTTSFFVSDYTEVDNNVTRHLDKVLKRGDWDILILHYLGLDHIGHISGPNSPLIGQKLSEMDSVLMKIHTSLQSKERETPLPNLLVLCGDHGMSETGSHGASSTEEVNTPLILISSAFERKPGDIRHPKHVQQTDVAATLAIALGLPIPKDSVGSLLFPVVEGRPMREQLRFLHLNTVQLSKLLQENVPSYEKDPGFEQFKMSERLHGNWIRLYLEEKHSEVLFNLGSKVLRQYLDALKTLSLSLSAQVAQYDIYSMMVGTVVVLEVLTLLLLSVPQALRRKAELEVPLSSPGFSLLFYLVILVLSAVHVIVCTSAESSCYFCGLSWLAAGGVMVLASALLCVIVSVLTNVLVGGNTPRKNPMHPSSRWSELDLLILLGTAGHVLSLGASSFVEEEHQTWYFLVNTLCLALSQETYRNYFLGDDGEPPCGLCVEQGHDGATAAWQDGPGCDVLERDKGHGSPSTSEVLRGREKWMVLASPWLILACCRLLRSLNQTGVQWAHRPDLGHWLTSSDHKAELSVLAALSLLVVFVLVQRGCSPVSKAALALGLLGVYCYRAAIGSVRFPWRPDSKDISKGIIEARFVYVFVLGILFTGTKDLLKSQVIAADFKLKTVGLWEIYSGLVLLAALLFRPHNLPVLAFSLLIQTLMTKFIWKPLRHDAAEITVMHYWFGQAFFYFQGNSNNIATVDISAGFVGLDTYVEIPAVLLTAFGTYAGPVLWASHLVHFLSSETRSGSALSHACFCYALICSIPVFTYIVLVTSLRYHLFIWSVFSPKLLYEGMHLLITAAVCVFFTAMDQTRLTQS
UniProt Q32M88, sequence (Q32M88 whole entry, looked up): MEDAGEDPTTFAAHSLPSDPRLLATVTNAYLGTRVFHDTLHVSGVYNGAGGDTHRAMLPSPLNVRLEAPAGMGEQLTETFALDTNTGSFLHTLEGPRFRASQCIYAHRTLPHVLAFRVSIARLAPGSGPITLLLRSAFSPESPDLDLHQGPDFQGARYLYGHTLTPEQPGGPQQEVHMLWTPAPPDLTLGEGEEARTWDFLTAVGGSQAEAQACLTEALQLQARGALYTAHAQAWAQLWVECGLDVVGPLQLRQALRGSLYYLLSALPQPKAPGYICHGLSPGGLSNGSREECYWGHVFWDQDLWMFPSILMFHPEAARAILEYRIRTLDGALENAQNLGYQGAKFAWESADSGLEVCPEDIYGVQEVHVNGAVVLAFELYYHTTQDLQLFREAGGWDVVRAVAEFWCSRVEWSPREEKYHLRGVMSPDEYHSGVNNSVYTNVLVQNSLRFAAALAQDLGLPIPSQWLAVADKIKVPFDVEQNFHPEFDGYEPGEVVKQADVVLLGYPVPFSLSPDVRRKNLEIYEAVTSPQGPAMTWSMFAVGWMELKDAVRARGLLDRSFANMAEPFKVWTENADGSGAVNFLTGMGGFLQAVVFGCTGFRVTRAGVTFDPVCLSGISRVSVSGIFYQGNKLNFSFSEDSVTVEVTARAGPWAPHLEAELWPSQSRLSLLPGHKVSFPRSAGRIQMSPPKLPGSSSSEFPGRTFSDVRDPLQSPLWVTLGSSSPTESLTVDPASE
UniProt P48426, sequence (P48426 whole entry, looked up): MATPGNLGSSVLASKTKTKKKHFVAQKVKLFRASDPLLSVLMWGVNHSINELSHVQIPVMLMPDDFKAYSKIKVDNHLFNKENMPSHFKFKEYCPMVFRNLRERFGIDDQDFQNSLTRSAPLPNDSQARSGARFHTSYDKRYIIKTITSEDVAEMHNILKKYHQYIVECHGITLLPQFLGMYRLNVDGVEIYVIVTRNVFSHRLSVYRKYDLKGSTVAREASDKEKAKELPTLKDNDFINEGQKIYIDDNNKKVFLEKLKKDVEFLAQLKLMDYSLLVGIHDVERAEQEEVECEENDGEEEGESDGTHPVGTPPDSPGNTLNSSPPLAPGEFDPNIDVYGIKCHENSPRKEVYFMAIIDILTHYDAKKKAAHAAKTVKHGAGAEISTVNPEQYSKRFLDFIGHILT
UniProt P53350, sequence (P53350 whole entry, looked up): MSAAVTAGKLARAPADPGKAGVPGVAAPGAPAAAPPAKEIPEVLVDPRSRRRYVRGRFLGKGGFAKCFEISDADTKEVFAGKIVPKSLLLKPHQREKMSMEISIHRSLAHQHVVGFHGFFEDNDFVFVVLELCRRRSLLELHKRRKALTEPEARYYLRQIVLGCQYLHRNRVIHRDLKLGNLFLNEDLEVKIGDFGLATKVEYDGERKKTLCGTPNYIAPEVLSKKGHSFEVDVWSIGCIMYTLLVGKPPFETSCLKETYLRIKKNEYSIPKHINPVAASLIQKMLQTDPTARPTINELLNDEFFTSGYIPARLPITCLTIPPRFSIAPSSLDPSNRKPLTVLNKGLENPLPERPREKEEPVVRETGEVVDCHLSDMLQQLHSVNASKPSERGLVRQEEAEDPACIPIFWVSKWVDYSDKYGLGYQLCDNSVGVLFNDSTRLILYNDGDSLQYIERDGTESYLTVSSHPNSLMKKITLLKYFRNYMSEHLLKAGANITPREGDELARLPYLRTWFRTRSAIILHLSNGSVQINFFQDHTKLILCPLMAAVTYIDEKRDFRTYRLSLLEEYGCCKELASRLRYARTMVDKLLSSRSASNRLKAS
UniProt O60925, sequence (O60925 whole entry, looked up): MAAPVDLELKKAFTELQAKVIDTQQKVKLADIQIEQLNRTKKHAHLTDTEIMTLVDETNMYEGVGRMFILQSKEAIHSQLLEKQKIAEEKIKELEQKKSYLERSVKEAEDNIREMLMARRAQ
UniProt O15355, sequence (O15355 whole entry, looked up): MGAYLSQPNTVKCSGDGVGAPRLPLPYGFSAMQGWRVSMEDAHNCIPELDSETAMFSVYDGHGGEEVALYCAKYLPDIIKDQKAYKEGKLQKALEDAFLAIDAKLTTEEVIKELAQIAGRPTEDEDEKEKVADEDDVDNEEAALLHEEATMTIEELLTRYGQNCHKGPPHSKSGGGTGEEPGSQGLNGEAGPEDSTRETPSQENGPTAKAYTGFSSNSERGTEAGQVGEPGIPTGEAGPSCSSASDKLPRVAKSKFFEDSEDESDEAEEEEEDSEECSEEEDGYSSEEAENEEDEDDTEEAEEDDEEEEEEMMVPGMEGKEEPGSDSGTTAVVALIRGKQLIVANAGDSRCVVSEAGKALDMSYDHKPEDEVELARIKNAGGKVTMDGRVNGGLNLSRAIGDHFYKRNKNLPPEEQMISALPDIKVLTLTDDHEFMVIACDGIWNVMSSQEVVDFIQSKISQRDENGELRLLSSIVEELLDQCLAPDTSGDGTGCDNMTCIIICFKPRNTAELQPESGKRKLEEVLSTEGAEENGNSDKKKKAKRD
UniProt Q7Z7A4, sequence (Q7Z7A4 whole entry, looked up): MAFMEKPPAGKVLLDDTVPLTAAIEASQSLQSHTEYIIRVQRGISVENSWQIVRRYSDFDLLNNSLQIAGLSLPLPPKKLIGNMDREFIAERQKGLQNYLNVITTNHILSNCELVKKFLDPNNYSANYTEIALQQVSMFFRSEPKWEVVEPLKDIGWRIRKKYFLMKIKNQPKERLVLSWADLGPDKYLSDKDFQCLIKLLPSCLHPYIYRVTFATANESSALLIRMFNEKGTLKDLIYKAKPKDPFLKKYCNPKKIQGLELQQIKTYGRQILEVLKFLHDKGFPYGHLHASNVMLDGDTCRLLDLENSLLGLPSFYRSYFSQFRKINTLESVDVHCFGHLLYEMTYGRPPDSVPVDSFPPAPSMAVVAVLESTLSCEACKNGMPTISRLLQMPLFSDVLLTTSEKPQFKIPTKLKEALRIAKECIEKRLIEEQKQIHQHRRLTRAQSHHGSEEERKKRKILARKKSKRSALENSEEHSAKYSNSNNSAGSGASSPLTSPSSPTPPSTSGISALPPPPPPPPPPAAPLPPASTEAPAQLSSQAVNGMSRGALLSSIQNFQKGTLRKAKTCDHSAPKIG

Target | log2 fold change [1] | log2 fold change [2] | log2 fold change [3] | log2 fold change [4] | log2 fold change (entinostat) | log2 fold change (vorinostat) | log2 fold change (citarinostat) | log2 fold change (silmitasertib) | log2 fold change [5] | log2 fold change [6]
PPM1G (UniProt O15355) | -0.147 | -0.086 | -0.018 | -0.181 | 0.017 | 0.079 | 0.033 | 0.031 | -0.114 | -0.102
PCYT1B (UniProt Q9Y5K3) | -0.019 | -0.007 | -0.218 | -0.03 | 0.043 | -0.038 | 0.084 | 0.077 | -0.231 | -0.025
PIGG (UniProt Q5H8A4) | -0.046 | -0.032 | -0.06 | 0.052 | 0.039 | -0.104 | 0.052 | 0.025 | -0.019 | 0.029
PIP4P1 isoform 2 (UniProt Q86T03) | 0.012 | 0.086 | -0.326 | 0.095 | 0.042 | -0.019 | 0.01 | 0.054 | 0.043 | -0.031
PSMD1 (UniProt Q99460) | 0.086 | 0.007 | -0.013 | 0.068 | 0.006 | 0.013 | 0.014 | -0.019 | 0.094 | -0.057
PSPC1 (UniProt Q8WXF1) | -0.001 | -0.039 | 0.021 | -0.027 | -0.014 | 0.14 | 0.067 | -0.032 | -0.074 | -0.057
PTDSS1 (UniProt P48651) | 0.043 | -0.045 | 0.022 | -0.007 | -0.058 | 0.199 | -0.051 | 0.091 | 0.184 | -0.06
PARG (UniProt Q86W56) | 0.141 | 0.001 | -0.113 | -0.013 | 0.12 | 0.157 | 0.067 | 0.048 | 0.065 | -0.091
PRIM2 (UniProt P49643) | -0.035 | -0.141 | -0.16 | -0.061 | 0.058 | 0.098 | 0.135 | 0.033 | -0.096 | -0.018
PSMC4 (UniProt P43686) | 0.018 | -0.016 | 0.028 | 0.027 | -0.023 | -0.023 | -0.015 | -0.015 | 0.043 | -0.051
POLR1A (UniProt O95602) | 0.044 | 0.012 | -0.208 | 0.172 | -0.012 | 0.098 | 0.018 | 0.033 | 0.036 | 0.045
PSMC3 (UniProt P17980) | 0.014 | -0.011 | 0.046 | 0.078 | -0.024 | -0.017 | -0.053 | -0.018 | 0.049 | -0.092
POLR2B (UniProt P30876) | -0.054 | 0.059 | -0.043 | -0.106 | 0.061 | -0.089 | 0 | 0.1 | 0.09 | -0.065
PTGR2 (UniProt Q8N8N7) | -0.039 | -0.077 | 0.123 | -0.164 | -0.05 | -0.149 | 0.009 | -0.011 | 0.611 (active) | 0.231
PTPN12 (UniProt Q05209) | 0.037 | -0.023 | -0.1 | -0.012 | 0.038 | -0.01 | 0.019 | 0.163 | 0.014 | -0.015
PLSCR1 (UniProt O15162) | -0.092 | -0.005 | -0.111 | -0.068 | -0.212 | -0.082 | 0.05 | 0.022 | -0.081 | -0.096
PRMT3 (UniProt O60678) | 0.042 | -0.05 | -0.187 | -0.034 | 0.055 | 0.041 | 0.042 | -0.023 | -0.027 | -0.027
POLD3 (UniProt Q15054) | 0.035 | -0.143 | -0.107 | -0.108 | 0.134 | -0.008 | 0.003 | -0.022 | -0.013 | 0.109
PGGHG (UniProt Q32M88) | -0.036 | -0.155 | -0.051 | 0.083 | -0.033 | 0.019 | -0.009 | 0.073 | -0.076 | 0.058
PMM1 (UniProt Q92871) | 0.005 | 0.006 | -0.01 | 0.002 | -0.021 | 0.113 | 0.034 | -0.005 | 0.004 | -0.012
PI4K2A (UniProt Q9BTU6) | 0.033 | 0.204 | -0.152 | -0.05 | -0.013 | 0.039 | 0.072 | -0.012 | -0.05 | 0.003
PLK1 (UniProt P53350) | -0.399 (active) | 0.033 | -0.024 | 0.005 | -0.005 | 0.002 | 0.019 | -0.135 | 0.032 | -0.103
PRKAR1A (UniProt P10644) | -0.052 | 0.191 | 0.301 | -0.041 | -0.068 | -0.16 | 0 | 0.166 | 0.063 | -0.04
PIP4K2A (UniProt P48426) | -0.026 | 0.013 | -0.086 | 0.113 | 0.026 | -0.037 | 0.004 | 0.259 | 0.057 | -0.057
POP1 (UniProt Q99575) | 0.072 | 0.025 | 0.03 | 0.045 | -0.019 | -0.013 | -0.003 | -0.011 | 0.038 | -0.128
PFDN1 (UniProt O60925) | 0.013 | 0.003 | 0.002 | -0.047 | 0.044 | -0.056 | 0.09 | -0.029 | -0.05 | -0.001
PRPF38A (UniProt Q8NAV1) | -0.039 | -0.015 | -0.105 | -0.006 | 0.004 | 0.002 | 0.152 | -0.212 | 0.095 | -0.122
PXK (UniProt Q7Z7A4) | -0.057 | -0.044 | -0.279 (active) | -0.073 | 0.014 | 0.018 | 0.021 | -0.002 | -0.043 | 0.008
PRIM1 (UniProt P49642) | -0.008 | -0.016 | -0.093 | -0.056 | 0.041 | 0.065 | 0.063 | 0.089 | 0.023 | -0.037
PSMD9 (UniProt O00233) | 0.041 | 0.017 | 0.022 | 0.072 | 0.017 | 0.086 | 0.029 | -0.013 | -0.027 | 0.005
